High-throughput results as filed in PubChem.
Rows were chosen to be rich in hits. Some 8% of all compounds tested hit in one or more screens of this group.
KB-V1 MDR tox – qHTS assay for MDR1-selective chemotherapeutics: Primary screen using the drug-selected MDR subline cells KB-V1; KB-V1 MDR cells viability, CellTiter-Glo, 72 h; Potency, µM (top dose mostly 46.1 µM), most hits filed as cytotoxic; actives 3.4% (n = 400,000); AID 1347076, 2019; also: % is scaled to controls: 0 for no effect and ±100 for the full control effect; nearly all actives have a fitted effect of over 60% in size
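KB-V1 cells (P-gp-expressing MDR subline of KB-3-1) in phenol-red-free DMEM with 10% FBS were exposed to library compounds over a concentration series for 72 h at 37 degrees C. Viability read by CellTiter-Glo luminescence; concentration-effect curves fitted after normalization.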
HT1080 IDH1KD tx – qHTS for induction of synthetic lethality in tumor cells producing 2HG: qHTS for the HT-1080-IDH1KD cell line; HT-1080 IDH1 knockdown viability, ATP luminescence, 48 h; Potency, µM (titrated, usually from 46.1 µM), inactives show top-dose activity, negative = toxicity, usual class: cytotoxic; actives 2% (n = 360,000); AID 686971, 2013;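 also: 0% = DMSO wells and -100% = cell-free medium wells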
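Using the IDH1-knockdown HT-1080 line run in the same batch and compound series as the NT line, viability after 48 h at 37 °C was determined by CellTiter-Glo luminescence and expressed as % activity.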
HT1080-NT tox – qHTS for induction of synthetic lethality in tumor cells producing 2HG: qHTS for the HT-1080-NT fibrosarcoma cell line. AID 686970, 2013. Potency, µM (doses to about 46.1 µM), inactives show top-dose activity, negative = less viability, usual class: cytotoxic. actives 1.6% (n = 360,000). HT-1080-NT fibrosarcoma viability, CellTiter-Glo ATP luminescence, 48 h;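 also: NT is the 2HG producing partner of a matched IDH1 knockdown line; 0% = DMSO-treated cells and -100% = media-only wells without cells; nearly all actives have a fitted effect of over 55% in size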
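Viability of the 2HG-overproducing fibrosarcoma line after 48 hours of compound exposure at 37 degrees C was determined by luminescence with CellTiter-Glo, and concentration-effect curves were then fitted and categorized.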
KB-3-1 tox – qHTS assay for MDR1-selective chemotherapeutics: Primary screen using the parental adenocarcinoma cell KB-3-1. KB-3-1 viability, CellTiter-Glo ATP luminescence, 72 h. Potency, µM (highest dose often 46.1 µM), usual class: cytotoxic. actives 1.4% (n = 400,000). AID 1347075, 2019; also: % is scaled to controls: 0 for no effect and ±100 for the full control effect; nearly all actives have a fitted effect of over 60% in size
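Parental KB-3-1 viability, qHTS format: 72 h compound exposure, 37 °C; CellTiter-Glo; media-only wells and DMSO plates as controls; concentration-effect fits on corrected data.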
MCF10A rereplic – A quantitative high throughput screen for small molecules that induce DNA re-replication in MCF 10a normal breast cells; MCF 10A DNA re-replication, Hoechst nuclear intensity, 48 h; Potency, µM (highest dose often 46.1 µM), inactives show at the top dose activity, positive = re-replication, most hits filed as activators; actives 2.9% (n = 350,000); AID 624296, 2012; also: % of control where 0% means no effect; nearly all actives have a fitted effect of over 50% in size
SW480 rerep – A quantitative high throughput screen for small molecules that induce DNA re-replication in SW480 colon adenocarcinoma cells; SW480 DNA re-replication, Hoechst DNA content imaging, 48 h; actives 1.8% (n = 340,000); Potency, µM (highest dose often 46.1 µM), without a hit: top-dose re-replication activation, usual class: activators; also: % of control where 0% means no effect; nearly all actives have a fitted effect of over 55% in size
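Cells (250 per well) received 23 nL compound or DMSO by pin tool and were kept 48 hr at 37 C, 5% CO2. Nuclei were then stained with Hoechst for 40 min and scanned for DNA content.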
* = called active by the depositor; i = inactive; ? = inconclusive; . = no result shown; [ ] = another dose, or the depositor's remark. Calls follow the shape of the dose curve; as a rule, active = well fitted curve in the direction sought with a large enough effect; inconclusive = small, poorly fitted or top-dose-only effect, or another doubt; inactive = no such curve, though single readings can be large; an effect the other way counts as inactive or inconclusive. Potency is read from the fitted curve at half-maximal effect.

SMILES | KB-V1 MDR tox | HT1080 IDH1KD tx | HT1080-NT tox | KB-3-1 tox | MCF10A rereplic | SW480 rerep
O=C(O)CN1C(=O)/C(=C\c2cc(Br)ccc2OCc2ccccc2F)SC1=S | i | 8.2% | 10.6% | i | 18.4µM* | -22.3%
Nc1nc(=S)c2n[nH]nc2[nH]1 | i | . | . | ? | . | .
O=[N+]([O-])c1c(NCCCO)cc(N2CCN(Cc3ccc4c(c3)OCO4)CC2)c2nonc12 | 16.4µM* | -21.6% | -22.3% | i | ? | -2.9%
COc1ccc2c(c1)CC(C(=O)NCCc1ccc(S(N)(=O)=O)cc1)CO2 (stereo not drawn) | i | . | . | i | . | .
CCc1ccc(/C=N/NC(=O)c2c[nH]c3ccccc23)s1 | ? | -7.8% | -5.1% | i | 3.2% | 2.1%
Cn1c(SCC(=O)N2c3ccccc3Sc3ccc(Cl)cc32)nnc1-c1ccco1 | 23.1µM* | 7.4% | 0.0% | i | ? | 0.6%
CC(=O)CSc1nc(N)c(C#N)c(-c2cccs2)c1C#N | 18.4µM* | ? | -24.0% | i | ? | 0.3%
c1ccc(CN2CCOCC2)cc1 | i | 11.5% | -2.7% | i | 7.7% | ?
CC(=O)Nc1ccc(-c2ccnc3c2CC(C)(C(=O)NCCc2ccccc2)O3)cc1 (stereo not drawn) | i | -19.1% | -5.0% | 25.9µM* | . | .
CCCCn1c(SCC(=O)Nc2nnc(CC)s2)nc2ccccc2c1=O | ? | 2.7% | 2.6% | i | 0.1% | 0.3%
COc1ccc(C(=O)ON=C2C=C(C)C(=O)C(C)=C2)cc1 | i | 10.2% | 7.8% | i | 5.5% | ?
COc1ccccc1NC(=O)COc1ccc(/C=N/NC(=O)CSCc2ccc(Cl)cc2)cc1 | 5.17µM* | 14.2% | 10.8% | i | -4.6% | 18.3%
Cc1c(C(=O)C(=O)N2c3ccccc3CC2C)c2ccccc2n1C (stereo not drawn) | 20.6µM* | ? | ? | 23.1µM* | ? | ?
CCCNC(=O)C1CCC(Cn2c(=O)c3sccc3n(CC(=O)N(CC)CC)c2=O)CC1 (stereo not drawn) | ? | . | . | i | . | .
COc1ccc(-c2c(C)c3ccc(O)c(CN4CCC(C)CC4)c3oc2=O)cc1OC | i | . | . | i | . | .
Cc1ccc(C)c2c1CCC(=Cc1ccccc1[N+](=O)[O-])C2=O | i | 0.0% | 2.4% | i | . | .
COc1cccc(CNC(=O)COC(=O)c2ccc(C(=O)c3ccccc3)cc2)c1 | i | ? | -2.6% | i | 13.3% | 0.4%
Cc1ccc2c(c1)=N/C(=N\c1[nH]c(O)c3ccccc13)N=2 | ? | ? | 23.1µM* | ? | . | .
Nc1c(C(=O)Nc2ccccc2)sc2nc3c(c(-c4ccco4)c12)CCCC3 | i | ? | -25.0% | i | ? | ?
O=C(CN1CCN(S(=O)(=O)c2ccccc2)CC1)Nc1ccccc1C(=O)NC1CC1 | 6.51µM* | 13.5% | 6.3% | i | 4.6% | -1.2%
O=C1C=C(NCc2ccc(Cl)cc2Cl)C2(CCCCC2)O1 | i | -23.7% | -18.1% | i | 9.2µM* | ?
Cc1ccc(/C=N/NC(=O)CCCOc2ccc(Cl)cc2Cl)cc1 | ? | 14.6µM* | 14.6µM* | ? | 14.6µM* | ?
Cc1ccc(-c2nn3c(C)nnc3c3ccccc23)cc1S(=O)(=O)NCc1ccco1 | 14.6µM* | -5.1% | -1.1% | i | -8.5% | -3.6%
O=[N+]([O-])c1ccc(N/N=C\c2cccnc2)nc1 | i | 7.5% | 2.9% | i | -0.5% | -69.4%
CCc1nc(N2CCN(C(=O)c3ccco3)CC2)c2c3c(sc2n1)CCCC3 | ? | -7.1% | -11.5% | ? | 27.5% | 0.4%
SMILES | KB-V1 MDR tox | HT1080 IDH1KD tx | HT1080-NT tox | KB-3-1 tox | MCF10A rereplic | SW480 rerep
Cc1cc(C)c(S(=O)(=O)/N=C2\C=CC(=O)C(Cl)=C2)c(C)c1 | i | -17.1% | -29.5% | i | 12.6µM* | 3.1%
Cc1ccc(OCCNC(=O)CNC(=O)Cc2cccc3ccccc23)cc1 | i | . | . | i | . | .
Nc1nc(Nc2cccc(Cl)c2)nc(NCc2ccco2)c1[N+](=O)[O-] | ? | 16.4µM* | ? | 16.4µM* | ? | ?
COc1ccc(-c2nnc(N3CCCCC3)c3ccccc23)cc1 | 11.6µM* | -7.1% | -0.8% | ? | -14.2% | -5.5%
COC(=O)Nc1cccn(Cc2c(Cl)cccc2Cl)c1=O | i | -4.8% | 1.6% | i | -0.1% | -2.3%
Cc1ccc(S(=O)(=O)NCC(c2ccc(N(C)C)cc2)N2CCc3ccccc32)cc1C (stereo not drawn) | i | . | . | i | . | .
CCOc1c(Cl)cc(/C=N/NC(N)=S)cc1OC | 7.31µM* | 1.6% | 1.2% | i | 20.1% | 0.4%
Cc1c(C(=O)C(=O)N2CC=C(c3ccccc3)CC2)c2ccccc2n1C | 3.66µM* | 2.31µM* | 2.59µM* | 2.91µM* | 2.31µM* | 7.31µM*
CCc1cccc(NC(=O)CCc2c(C)nc3c(-c4ccccc4)c(C)nn3c2C)c1 | i | . | . | i | . | .
Cc1ccc(C(c2nnnn2Cc2ccccc2)N2CCN(Cc3ccccc3)CC2)cc1 (stereo not drawn) | i | ? | -22.7% | ? | 16.4µM* | -1.4%
CCCn1c(-c2cccnc2Cl)nc2cc(Cl)c(Cl)cc21 | 16.4µM* | ? | -11.0% | i | ? | 26.8%
O=S(=O)(c1cccc(-c2csc(-c3ccccc3)n2)c1)N1CCOCC1 | i | 0.0% | 3.4% | i | 46.7%[0.0737 µM] | ?
CC(=O)c1cc(-c2ccc(F)cc2)n(CC(=O)NC2CCCCCC2)c1C | i | . | . | i | . | .
Cc1cc(C)c(C)c(S(=O)(=O)N2CCN(c3ncnc4ccccc34)CC2)c1C | ? | 23.1µM* | ? | 18.4µM* | 18.4µM* | 1.4%
CN1C(=O)C(O)(CC(=O)c2ccccc2O)c2cc(Br)ccc21 (stereo not drawn) | ? | 0.0% | 16.4µM* | ? | ? | ?
COc1ccc2nc(C)cc(SCC(=O)Nc3c(C)cc(C)cc3C)c2c1 | 13µM* | -15.3% | 23.0% | i | 14.1% | -12.1%
COc1ccc(CCNC(=O)CCc2ccc(S(=O)(=O)NC(C)C)cc2)cc1OC | i | 1.0% | 25.6% | i | -6.4% | -12.1%
CC(C)c1ccc(CC(=O)N2CCC2(C)C(=O)Nc2ccc3c(c2)OCO3)cc1 (stereo not drawn) | 20.6µM* | ? | -11.4% | ? | . | .
